Source: PubChem BioAssay
Activity calls are given as the source filed them.

Legend:
[1] = optical density shifts of acrAB sulA E. coli – strain DRC41, OD650, 48 h, E. coli filamentation inducer project, primary screen (AID 1152); details: higher = more signal, called active from +8 up or from −8 down;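 also: E. coli MC1000 strain DRC41 lacking acrAB efflux pump and sulA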
[2] = probe aLefty1 binding on compound microarray – biochemical, small-molecule microarray, 635/667 nm fluorescence, primary screen (AID 1153); details: higher = more signal;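 also: score merges spot fluorescence with signal-to-noise ratio from the scanned slide images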
[3] = plasmodial surface anion channel blockers, osmotic lysis – cell-based, P. falciparum Indochina, OD700, 1 h, primary screen (AID 1154); details: P. falciparum Indochina infected RBC osmotic lysis, higher = more signal, called active from +8 up or from −8 down
[4] = plasmodial surface anion channel blockers, osmotic lysis – cell-based, P. falciparum Indochina, OD700, 2 h, primary screen (AID 1155);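 also: lysis reports solute entry through the parasite surface anion channel PSAC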; details: P. falciparum Indochina infected erythrocytes, higher = more signal, called active from +8 up or from −8 down
[5] = changes in parasitized red cell lysis, either direction – P. falciparum Indochina, OD700, 3 h, PSAC antagonist project, primary screen (AID 1156); details: P. falciparum-infected erythrocytes, osmotic lysis, higher = more signal, called active from +8 up or from −8 down
[6] = plasmodial surface anion channel blockers, osmotic lysis – cell-based, P. falciparum Indochina, OD700, 18 h, primary screen (AID 1157); details: P. falciparum Indochina infected erythrocytes, osmotic lysis OD700, 18 h; higher = more signal, called active from +8 up or from −8 down
[7] = S6 kinase pathway phospho-S6 level changes – cell-based, A549, cytoblot, luminescence, serum-stimulated, primary screen (AID 1158); details: 5 h, higher = more signal;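 also: serum-stimulated A549 lung adenocarcinoma cells; signal is phosphorylated S6 detected by cytoblot immunostaining with HRP secondary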
[8] = biological target: NADPH oxidase 2 (Homo sapiens) (UniProt P04839); assay: compounds shifting NOX2 Amplex Red fluorescence – cell-based, HEK293-NOX2, PMA-stimulated, NOX inhibitor project, primary screen (AID 1159); details: 45 min, higher = more signal, called active from +8 up or from −8 down; also: test concentration not given here
[9] = biological target: NADPH oxidase 4 (Homo sapiens) (UniProt Q9NPH5); assay: compounds shifting NOX4 Amplex Red fluorescence – cell-based, HEK293-NOX4, tetracycline-induced, NOX inhibitor project, primary screen (AID 1160); details: HEK293-NOX4, Amplex Red H2O2 fluorescence, 45 min; higher = more signal, called active from +8 up or from −8 down
[10] = biological target: NADPH oxidase 5 (Homo sapiens) (UniProt Q96PH1); assay: compounds shifting NOX5 Amplex Red fluorescence – cell-based, HEK293-NOX5, NOX inhibitor project, primary screen (AID 1161); details: HEK293-NOX5, ionomycin, 45 min, higher = more signal
Chain of NADPH oxidase 5 (Homo sapiens) (Q96PH1 whole entry, looked up): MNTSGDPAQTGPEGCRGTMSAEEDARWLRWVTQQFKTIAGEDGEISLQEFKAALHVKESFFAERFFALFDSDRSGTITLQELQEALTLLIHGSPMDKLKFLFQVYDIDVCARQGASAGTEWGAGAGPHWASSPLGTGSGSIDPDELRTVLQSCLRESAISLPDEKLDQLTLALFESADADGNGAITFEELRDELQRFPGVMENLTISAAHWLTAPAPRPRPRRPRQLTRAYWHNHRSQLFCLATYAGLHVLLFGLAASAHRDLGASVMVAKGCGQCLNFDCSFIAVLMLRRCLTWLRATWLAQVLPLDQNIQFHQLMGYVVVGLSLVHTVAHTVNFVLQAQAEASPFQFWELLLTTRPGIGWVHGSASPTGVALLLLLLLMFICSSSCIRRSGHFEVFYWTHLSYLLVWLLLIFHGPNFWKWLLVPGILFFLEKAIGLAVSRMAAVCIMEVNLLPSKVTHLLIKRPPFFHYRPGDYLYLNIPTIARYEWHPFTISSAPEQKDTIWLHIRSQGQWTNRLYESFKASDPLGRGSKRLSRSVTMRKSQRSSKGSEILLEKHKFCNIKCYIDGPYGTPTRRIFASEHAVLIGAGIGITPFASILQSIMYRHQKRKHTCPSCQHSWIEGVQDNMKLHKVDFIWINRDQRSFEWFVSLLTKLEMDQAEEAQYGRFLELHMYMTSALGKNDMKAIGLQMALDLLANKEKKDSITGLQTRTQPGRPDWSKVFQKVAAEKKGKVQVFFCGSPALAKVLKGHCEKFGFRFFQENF

Chain of NADPH oxidase 4 (Homo sapiens) (Q9NPH5 whole entry, looked up): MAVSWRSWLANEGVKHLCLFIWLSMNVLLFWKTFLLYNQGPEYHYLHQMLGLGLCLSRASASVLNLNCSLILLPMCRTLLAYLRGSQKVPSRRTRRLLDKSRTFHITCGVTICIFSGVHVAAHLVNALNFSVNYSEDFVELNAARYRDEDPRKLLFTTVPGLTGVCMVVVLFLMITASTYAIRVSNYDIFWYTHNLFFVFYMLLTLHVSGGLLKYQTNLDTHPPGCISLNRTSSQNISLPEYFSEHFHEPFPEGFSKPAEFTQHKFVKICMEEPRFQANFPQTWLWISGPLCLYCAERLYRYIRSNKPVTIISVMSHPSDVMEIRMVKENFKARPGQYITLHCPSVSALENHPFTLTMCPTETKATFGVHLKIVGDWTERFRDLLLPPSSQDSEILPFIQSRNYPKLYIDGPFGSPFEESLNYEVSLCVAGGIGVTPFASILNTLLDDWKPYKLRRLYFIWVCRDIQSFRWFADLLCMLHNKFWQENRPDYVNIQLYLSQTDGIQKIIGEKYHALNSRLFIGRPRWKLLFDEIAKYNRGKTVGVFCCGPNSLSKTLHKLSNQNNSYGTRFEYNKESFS
Chain of NADPH oxidase 2 (Homo sapiens) (P04839 whole entry, looked up): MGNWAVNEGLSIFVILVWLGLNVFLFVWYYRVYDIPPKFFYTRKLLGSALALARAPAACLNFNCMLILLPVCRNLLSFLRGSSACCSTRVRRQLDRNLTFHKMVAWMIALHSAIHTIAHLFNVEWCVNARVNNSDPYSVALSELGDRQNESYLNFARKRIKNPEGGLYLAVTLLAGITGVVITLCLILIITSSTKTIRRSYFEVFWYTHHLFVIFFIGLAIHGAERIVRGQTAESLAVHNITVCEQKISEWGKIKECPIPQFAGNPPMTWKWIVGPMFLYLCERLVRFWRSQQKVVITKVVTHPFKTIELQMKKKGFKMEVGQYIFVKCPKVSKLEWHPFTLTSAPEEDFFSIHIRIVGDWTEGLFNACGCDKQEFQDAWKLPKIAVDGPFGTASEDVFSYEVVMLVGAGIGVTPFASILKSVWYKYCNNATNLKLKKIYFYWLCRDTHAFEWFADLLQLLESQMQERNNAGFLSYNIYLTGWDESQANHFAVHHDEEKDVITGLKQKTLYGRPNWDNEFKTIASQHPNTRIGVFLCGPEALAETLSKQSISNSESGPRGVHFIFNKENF

Structure (SMILES) | z-score [1] | composite z-score [2] | z-score [3] | z-score [4] | z-score [5] | z-score [6] | z-score [7] | z-score [8] | z-score [9] | z-score [10]
C[N+](C)(C)CCCCCCNC(=O)[C@@H]1C[C@@H]2C(=O)N3CCC[C@H]3C(=O)N2[C@@H]1c1ccc(O)cc1 | 0.524 (inactive) | -0.021 | 1.55 (inactive) | -0.15 (inactive) | -0.72 (inactive) | -0.117 (inactive) | -0.196 | -0.425 (inactive) | 0.375 (inactive) | -0.233
C=CCC(OC(C)=O)[C@@H]1[C@@H](N(Cc2cccc3ccccc23)C(=O)Cc2ccc(F)cc2)c2cc(OCCCO)ccc2N1C(=O)c1ccc2ccccc2c1 (stereo not given in full) | 0.978 (inactive) | 0.23 | 1.06 (inactive) | 0.479 (inactive) | 0.51 (inactive) | 0.484 (inactive) | 0.336 | -1.5 (inactive) | 0.344 (inactive) | 0.453
[N-]=[N+]=Nc1ccccc1C[C@]1(C(=O)NCCN2CCOCC2)COC(c2ccc(OCCCO)cc2)=N1 | 1.87 (inactive) | 0.111 | 21.5 (active) | 4.14 (inactive) | 2.57 (inactive) | 0.913 (inactive) | 0.148 | 2.89 (inactive) | 1.12 (inactive) | -0.481
C=CCOC(=O)[C@@H]1[C@H]2C(=O)O[C@H](c3ccccc3)[C@H](c3ccccc3)N2[C@H](c2ccc(OCCOC(=O)[C@@H]3C[C@@H]4C(=O)N[C@@H](CCCC[N+](C)(C)C)C(=O)N4[C@@H]3c3ccc(O)cc3)cc2)[C@@]12C(=O)Nc1ccc(I)cc12 | 0.0995 (inactive) | 0.668 | 0.321 (inactive) | 1.12 (inactive) | 3.11 (inactive) | 0.0802 (inactive) | -1.27 | 2.43 (inactive) | 0.0539 (inactive) | 0.718
COc1cc2c(cc1O)C(c1ccc(CN3CCCC3)cc1)N(Cc1cc3c(cc1Br)OCO3)CC2 (stereo not given) | -2.4 (inactive) | -0.138 | 3.92 (inactive) | 0.984 (inactive) | 0.782 (inactive) | 0.526 (inactive) | 0.0637 | -3.51 (inactive) | -2.64 (inactive) | -3.57
[N-]=[N+]=Nc1ccccc1C[C@]1(C(=O)NCC(O)CO)COC(c2ccc(OCCCO)cc2)=N1 (stereo not given in full) | 0.759 (inactive) | 0.0512 | 22.8 (active) | 4.35 (inactive) | 3.57 (inactive) | 1.06 (inactive) | 0.575 | 1.52 (inactive) | 0.179 (inactive) | -1.13
COc1ccc([Si](C)(C)[C@@H]2[C@@H](CCO)O[C@]3(C(=O)N(Cc4ccccc4)c4ccc(N5CCOC5=O)cc43)[C@H]2C)cc1 | 0.519 (inactive) | 0.042 | 3.02 (inactive) | -0.0856 (inactive) | 0.796 (inactive) | -1.09 (inactive) | 2.12 | -0.245 (inactive) | 0.699 (inactive) | -1.07
O=C1C[C@]2(c3ccc([N+](=O)[O-])cc3)C(=O)N(C3CC3)c3cc(CO)ccc3[C@H]2N1CC12CC3CC(CC(C3)C1)C2 | -0.829 (inactive) | 0.599 | 0.617 (inactive) | -0.0621 (inactive) | 0.474 (inactive) | 0.255 (inactive) | 0.204 | 1.36 (inactive) | -1.64 (inactive) | 0.0712
C=CCNC(=O)[C@@H]1[C@H]2C(=O)O[C@H](c3ccccc3)[C@H](c3ccccc3)N2[C@H](c2ccccc2OCCO)[C@@]12C(=O)Nc1ccc(C#CCC(C(=O)OC)C(=O)OC)cc12 | -0.79 (inactive) | 0.666 | 4.93 (inactive) | 1.81 (inactive) | 0.622 (inactive) | 1.36 (inactive) | -0.304 | 0.21 (inactive) | 0.161 (inactive) | 1.98
CO[C@H]1O[C@H](CO)[C@@H](OC(=O)Nc2ccccc2)[C@H](OC(=O)c2cc3ccccc3[nH]2)[C@H]1OC(=O)c1cc2ccccc2[nH]1 | 0.541 (inactive) | 0.214 | 0.909 (inactive) | -0.795 (inactive) | 0.447 (inactive) | -0.758 (inactive) | 1.27 | -6.27 (inactive) | -0.405 (inactive) | -2.16
COC(=O)[C@@]1(Cc2ccc(OC)cc2)[C@H]2c3cc(C(=O)N4CCCC4)n(CCO)c3C[C@H]2CN1C(=O)c1ccccc1 | -1.72 (inactive) | 0.399 | 2.85 (inactive) | 0.766 (inactive) | 1.66 (inactive) | 0.815 (inactive) | 0.604 | -0.0722 (inactive) | -2.96 (inactive) | -4.86
CCOC(=O)C[C@H]1[C@H](OC(=O)c2cc3ccccc3oc2=O)[C@@H](NC(=O)c2ccc3ccccc3n2)c2cc(OCCCO)ccc2N1C(=O)Cc1ccc(OC)cc1 | 0.116 (inactive) | 0.0774 | 8.66 (active) | 1.33 (inactive) | 0.635 (inactive) | 0.745 (inactive) | -0.0026 | 1.01 (inactive) | 1 (inactive) | 1.53
CC(C)=C1C(=O)C(c2ccccc2)=C2CN3C(=O)N(CCc4ccccc4)C(=O)[C@]3(Cc3ccc(C(F)(F)F)cc3)[C@H]21 | -2.19 (inactive) | 0.522 | 22.3 (active) | 5.86 (inactive) | 0.511 (inactive) | 1.21 (inactive) | -0.558 | -0.12 (inactive) | -1.21 (inactive) | -0.226
COC(=O)c1c(CC[C@@H](CO)NC(=O)N[C@@H](C)Cn2cc(-c3ccccn3)nn2)oc(C(C)=O)c1C(=O)OC | -0.476 (inactive) | -0.106 | 1.71 (inactive) | -1.15 (inactive) | 0.613 (inactive) | -1.08 (inactive) | 0.42 | -3.95 (inactive) | -2.23 (inactive) | -3.06
